# Records with an inconclusive call do not appear. A call without a number means that no potency is given here. The source made the active and inactive calls. Unless noted, calls follow the shape of the dose curve; as a rule, active = well fitted curve in the direction sought with a large enough effect; inconclusive = small, poorly fitted or top-dose-only effect, or another doubt; inactive = no such curve, though single readings can be large; an effect the other way counts as inactive or inconclusive.
# Tests used:
# [1] = Primary qHTS for inhibitors of nuclear receptor binding SET domain protein 2 (NSD2) in an isogenic RCH-ACV NSD2 p.E1099K mutant (9B) (AID 1645876); also: nearly all actives have a fitted effect of over 70% in size; also: potency is read from the fitted curve at half-maximal effect
# [2] = Primary qHTS for inhibitors of nuclear receptor binding SET domain protein 2 (NSD2) in an RCH-ACV wild type WT cells (2C) (AID 1645877); also: nearly all actives have a fitted effect of over 70% in size; also: potency is read from the fitted curve at half-maximal effect
# [3] = NCATS anti-infectives library activity on HEK293 viability as a counter-qHTS vs the C. elegans viability qHTS (AID 1745854);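 also: HEK293 cells exposed to compounds for 24 hr before the viability read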
# How it was run: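 Compound titrations (final up to 41.7 uM) were incubated with HEK293 cells for 24 hr at 37C under 5% CO2. Viable cells were quantified with CellTiter-Glo after 10 min at ambient temperature.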
# [4] = target: Glutathione peroxidase 1 (Homo sapiens) (UniProt P07203); experiment: Primary qHTS Assay for Inhibitors of Recombinant Selenoprotein Glutathione Peroxidase 1 (GPX1) (AID 1845191); also: nearly all actives have a fitted effect of over 65% in size
# How it was run: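 GPX1 10 nM, GR 100 nM, GSH 1 mM, NADPH 0.5 mM, CHP 0.5 mM (final). 30-min cpd preincubation, RT. Ex340/Em450 read t=0, t=15 min.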
# [5] = target: Catechol O-methyltransferase (Homo sapiens) (UniProt P21964); experiment: Confirmatory Screen for Target Class Profiling of Small Molecule Inhibitors of Methyltransferases (AID 1745852; calls by dose curve; also: potency is read from the fitted curve at half-maximal effect); conditions: MTase-Glo luminescence, SAH detection, recombinant enzyme; measured here: COMT max response; stronger effect = lower value
# [6] = target: Guanidinoacetate N-methyltransferase (Homo sapiens) (UniProt Q14353); experiment: as above; conditions: activity change, negative = inhibition: at 57.3 µM (top of the series) unless noted
# [7] = target: Nicotinamide N-methyltransferase (Homo sapiens) (UniProt P40261); experiment: as above; conditions: MTase-Glo luminescence, SAH detection, recombinant enzyme; measured here: NNMT max response; stronger effect = lower value
# [8] = target: Phenylethanolamine N-methyltransferase (Homo sapiens) (UniProt P11086); experiment: as above; conditions: MTase-Glo luminescence, SAH detection, recombinant enzyme; measured here: PNMT max response; stronger effect = lower value
# [9] = Viability counterscreen for antagonist of constitutive androstane receptor (CAR) against the NCATS DSHEA and TCM libraries (AID 1794837);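 also: compound exposure lasted 24 h before viability reading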
# How it was run: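 Cell viability, CellTiter-Fluor, Ex/Em 405/540 nm, 1 h at 37C. HepG2-CYP2B6-hCAR, 2,500 cells/well; cpds + CITCO 48 uM final (antagonist mode), 24 h, 37C/5% CO2.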
# [10] = Viability counterscreen for agonist of constitutive androstane receptor (CAR) against the NCATS DSHEA and TCM libraries (AID 1794838)
# How it was run: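 Viability by CellTiter-Fluor fluorescence, 405/540 nm, after 1 h at 37C. HepG2-CYP2B6-hCAR cells were exposed 24 h to test substances in presence of 0.75 uM PK11195 (final).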
# [11] = target: Nuclear receptor subfamily 1 group I member 3 (Homo sapiens) (UniProt Q14994); experiment: Primary qHTS for agonist of constitutive androstane receptor (CAR) against the NCATS DSHEA and TCM libraries (AID 1794839);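 also: HepG2 cells expressing human CAR with a CYP2B6 reporter plus PK11195 antagonist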
# How it was run: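 Luminescence from ONE-Glo luciferase was the agonist read-out in HepG2-CYP2B6-hCAR cells exposed 24 h to test substances. Wells also held the CAR antagonist PK11195 at 0.75 µM final. Viability was by CellTiter-Fluor fluorescence.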
# [12] = HepG2 viability counterscreen (readout 2: ATP content) against the NCATS DSHEA and TCM libraries (AID 1794840)
# How it was run: (§1)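 1,000 HepG2 cells/well, 4 h attach; compounds ~24 h, 37C/5% CO2. Readout 1: GF-AFC 25 uM final, 30 min, fluorescence 380/510 nm. Readout 2: CellTiter-Glo, 30 min RT, luminescence.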
# [13] = HepG2 viability counterscreen (readout 1: protease activity) against the NCATS DSHEA and TCM libraries (AID 1794841);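 also: cells exposed to compounds for about 24 h before the protease read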
# How it was run: as §1
# Catechol O-methyltransferase (Homo sapiens), sequence (P21964 whole entry, looked up): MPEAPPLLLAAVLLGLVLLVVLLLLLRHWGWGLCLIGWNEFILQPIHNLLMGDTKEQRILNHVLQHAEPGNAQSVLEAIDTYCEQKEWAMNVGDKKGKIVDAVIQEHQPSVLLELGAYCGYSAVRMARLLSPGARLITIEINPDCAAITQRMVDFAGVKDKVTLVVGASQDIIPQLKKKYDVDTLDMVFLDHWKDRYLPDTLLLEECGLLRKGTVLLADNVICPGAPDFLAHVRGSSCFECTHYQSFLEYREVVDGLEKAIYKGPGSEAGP
# Glutathione peroxidase 1 (Homo sapiens), sequence (P07203 whole entry, looked up): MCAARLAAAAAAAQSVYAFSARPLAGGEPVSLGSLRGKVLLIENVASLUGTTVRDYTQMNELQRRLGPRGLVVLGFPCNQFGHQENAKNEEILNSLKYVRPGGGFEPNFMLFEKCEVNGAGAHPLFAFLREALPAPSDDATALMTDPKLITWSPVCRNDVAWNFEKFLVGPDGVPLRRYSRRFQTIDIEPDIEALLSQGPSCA
# Nicotinamide N-methyltransferase (Homo sapiens), sequence (P40261 whole entry, looked up): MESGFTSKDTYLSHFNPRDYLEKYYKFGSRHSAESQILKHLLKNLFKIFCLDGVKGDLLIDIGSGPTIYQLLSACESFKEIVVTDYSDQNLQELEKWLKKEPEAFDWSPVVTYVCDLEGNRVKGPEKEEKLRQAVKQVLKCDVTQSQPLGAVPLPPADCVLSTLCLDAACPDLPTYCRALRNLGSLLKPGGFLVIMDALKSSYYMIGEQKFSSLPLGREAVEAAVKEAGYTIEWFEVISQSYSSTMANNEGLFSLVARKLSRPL
# Phenylethanolamine N-methyltransferase (Homo sapiens), sequence (P11086 whole entry, looked up): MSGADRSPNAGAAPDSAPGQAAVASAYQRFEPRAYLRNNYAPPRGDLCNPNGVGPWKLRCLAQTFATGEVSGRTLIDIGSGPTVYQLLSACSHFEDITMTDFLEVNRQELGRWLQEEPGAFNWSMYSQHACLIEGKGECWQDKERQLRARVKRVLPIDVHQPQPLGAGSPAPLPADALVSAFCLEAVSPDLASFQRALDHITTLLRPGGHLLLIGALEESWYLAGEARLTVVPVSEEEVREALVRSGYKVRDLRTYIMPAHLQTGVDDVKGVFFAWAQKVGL
# Nuclear receptor subfamily 1 group I member 3 (Homo sapiens), sequence (Q14994 whole entry, looked up): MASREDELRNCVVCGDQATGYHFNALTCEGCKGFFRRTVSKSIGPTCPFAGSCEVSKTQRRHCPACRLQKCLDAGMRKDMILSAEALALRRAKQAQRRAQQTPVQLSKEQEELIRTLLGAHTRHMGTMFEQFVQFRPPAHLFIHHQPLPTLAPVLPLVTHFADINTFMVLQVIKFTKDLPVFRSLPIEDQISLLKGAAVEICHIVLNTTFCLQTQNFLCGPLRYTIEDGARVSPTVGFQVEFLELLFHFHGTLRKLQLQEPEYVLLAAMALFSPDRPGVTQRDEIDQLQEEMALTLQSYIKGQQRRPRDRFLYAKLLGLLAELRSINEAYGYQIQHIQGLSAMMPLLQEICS
smiles,measurement,setting,value
CN[C@H](CC(C)C)C(=O)N[C@H]1C(=O)N[C@@H](CC(N)=O)C(=O)N[C@H]2C(=O)N[C@H]3C(=O)N[C@H](C(=O)N[C@H](C(=O)O)c4cc(O)cc(O)c4-c4cc3ccc4O)[C@H](O[C@H]3C[C@](C)(N)[C@@H](O)[C@H](C)O3)c3ccc(c(Cl)c3)Oc3cc2cc(c3O[C@@H]2O[C@H](CO)[C@@H](O)[C@H](O)[C@H]2O[C@H]2C[C@](C)(NCc3ccc(-c4ccc(Cl)cc4)cc3)[C@@H](O)[C@H](C)O2)Oc2ccc(cc2Cl)[C@H]1O,Potency,[1],inactive
same,Potency,[2],inactive
same,Potency,[3],inactive
same,Potency,[4],inactive
COc1c2c(cc3c1-c1c(cc4c(c1OC)OCO4)CC(C)C(C)C3)OCO2 (stereo unspecified),Potency,[1],inactive
same,Potency,[2],inactive
same,Potency,[3],inactive
same,Potency,[4],inactive
COC(=O)C1=CO[C@@H](O[C@@H]2O[C@H](CO)[C@@H](O)[C@H](O)[C@H]2O)[C@H]2[C@@H]1CC(OC)O[C@@H]2C (stereo partly specified),Potency,[1],inactive
same,Potency,[2],inactive
same,activity,[5],-63.3%
same,"activity change, negative = inhibition",[6],-2.71% [at 29.8 µM]
same,activity,[7],-1.72%
same,activity,[8],-2.32%
same,Potency,[4],inactive
CC1(C)[C@@H](O)CC[C@]2(C)[C@H]3CC=C4[C@@H]5C[C@](C)(C(=O)O)CC[C@]5(C)CC[C@@]4(C)[C@]3(C)CC[C@@H]12,Potency,[1],inactive
same,Potency,[2],inactive
same,activity,[5],-16.8%
same,Potency,[6],27100 nM (active)
same,activity,[7],-38.7%
same,activity,[8],-42.7%
same,Potency,[4],inactive
CC/C=C\CCO[C@@H]1O[C@H](CO)[C@@H](O)[C@H](O)[C@H]1O,Potency,[1],inactive
same,Potency,[2],inactive
same,activity,[5],-74.1%
same,"activity change, negative = inhibition",[6],0%
same,activity,[7],1.9%
same,activity,[8],0.287%
same,Potency,[4],inactive
CC1OC(OC2C(O)C(OC3CCC4(C)C(CCC5(C)C4CC=C4C6CC(C)(COC7OC(CO)C(O)C(O)C7O)CC(O)C6(C)CCC45C)C3(C)C)OC(C(=O)O)C2O)C(O)C(O)C1OC1OCC(O)C(O)C1O (stereo unspecified),"activity change, negative = viability loss",[1],-10.7% [at 9.23 µM] (inactive)
same,"activity change, negative = cell killing",[2],-2.6% [at 9.23 µM] (inactive)
same,Potency,[4],inactive
CC1(C)CC[C@]2(C(=O)O[C@@H]3O[C@H](CO)[C@@H](O)[C@H](O)[C@H]3O)CC[C@]3(C)C(=CCC4[C@@]5(C)C[C@@H](O)[C@H](O)C(C)(C)C5CC[C@]43C)C2[C@@H]1O (stereo partly specified),Potency,[1],inactive
same,Potency,[2],inactive
same,activity,[5],-85.2%
same,"activity change, negative = inhibition",[6],-2.23% [at 19.1 µM]
same,activity,[7],-0.101%
same,activity,[8],-0.0843%
same,Potency,[4],inactive
CC(C)C(NC(=O)c1ccc2ccccc2n1)C(=O)NC(CC(=O)O)C(=O)COc1c(F)cccc1F (stereo unspecified),Potency,[1],inactive
same,Potency,[2],inactive
same,Potency,[3],inactive
same,Potency,[4],inactive
Cc1cc(C)cc(C(=O)NOCCCCCC(=O)NO)c1,Potency,[1],515 nM (active)
same,Potency,[2],409 nM (active)
same,Potency,[3],inactive
same,Potency,[4],inactive
CCC(C)C(=O)OC1CC(O)C23C4OCC5(C(O)CC2C1(C)C(O)O4)C3C(=O)C(O)C1(C)C(O)(c2ccoc2)CC2OC251 (stereo unspecified),Potency,[1],136 nM (active)
same,Potency,[2],76.5 nM (active)
same,activity,[5],-73%
same,"activity change, negative = inhibition",[6],-8.15% [at 19.1 µM]
same,activity,[7],-4.23%
same,activity,[8],-2.09%
same,Potency,[4],inactive
CC1CC[C@]2(C(=O)O)CC[C@]3(C(=O)O)C(=CCC4[C@@]5(C)CC[C@H](OC6OC(C)C(O)C(OC7OC(CO)C(O)C(O)C7O)C6O)C(C)(C)C5CC[C@]43C)C2C1C (stereo partly specified),Potency,[1],inactive
same,Potency,[2],inactive
same,outcome,[9],inactive
same,outcome,[10],inactive
same,outcome,[11],inactive
same,outcome,[12],inactive
same,outcome,[13],inactive
same,Potency,[4],inactive
CC(C)=CCC[C@](C)(O[C@@H]1O[C@H](CO[C@@H]2O[C@H](CO)[C@@H](O)[C@H](O)[C@H]2O)[C@@H](O)[C@H](O)[C@H]1O)C1CC[C@]2(C)[C@@H]1[C@H](O)CC1[C@@]3(C)CC[C@H](O[C@@H]4O[C@H](CO)[C@@H](O)[C@H](O)[C@H]4O[C@@H]4O[C@H](CO)[C@@H](O)[C@H](O)[C@H]4O)C(C)(C)[C@@H]3CC[C@]12C (stereo partly specified),"activity change, negative = viability loss",[1],-10.6% [at 9.23 µM] (inactive)
same,"activity change, negative = cell killing",[2],-25.5% [at 9.23 µM] (inactive)
same,outcome,[9],inactive
same,"activity change, negative = cytotoxicity",[10],3.8% [at 8.32 µM] (inactive)
same,outcome,[11],inactive
same,outcome,[12],inactive
same,outcome,[13],inactive
C[C@@]1(O)[C@H](O)[C@@H](CO)O[C@H]1n1ccc(N)nc1=O,Potency,[1],20500 nM (active)
same,Potency,[2],23000 nM (active)
same,Potency,[3],inactive
same,Potency,[4],inactive
CC(C)C[C@H](CC(=O)NO)C(=O)N[C@@H](Cc1ccc2ccccc2c1)C(=O)N[C@@H](C)C(=O)NCCN,Potency,[1],inactive
same,Potency,[2],inactive
same,Potency,[3],inactive
same,Potency,[4],inactive
COc1cc(C(=O)OC[C@H]2O[C@@H](Oc3ccccc3/C=C/C(=O)O)[C@H](O)[C@@H](O)[C@@H]2O)cc(OC)c1OC,Potency,[1],inactive
same,Potency,[2],inactive
same,activity,[5],-77.7%
same,"activity change, negative = inhibition",[6],-3.16% [at 29.8 µM]
same,activity,[7],-2.69%
same,activity,[8],-3.5%
same,Potency,[4],inactive
NCCCNc1ccc(Nc2nccc(Nc3cc(C4CC4)[nH]n3)n2)cc1,Potency,[1],578 nM (active)
same,Potency,[2],515 nM (active)
same,activity,[5],-13.5%
same,Potency,[6],27100 nM (active)
same,activity,[7],-57.6%
same,activity,[8],-35.6%
same,Potency,[4],inactive

# Source: PubChem BioAssay (NCATS)
